High-throughput results from PubChem.
Shown are actives, neighbours in structure and some others; about 2.8% of the full set was active somewhere.
PI5P4K alpha inh: PI5P4K alpha (human) kinase inhibition | actives 1.2% (n = 330,000) | max response, % | PI5P4Kalpha enzyme, ADP-Glo luminescence, 60 min; stronger effect = lower value | AID 652105; active means max response of -50% or lower; inconclusive means between -30% and -50%; inactive means -30% or higher; further: value at the top dose of about 77 µM; on the % scale 0 is the no-effect control and ±100 the full control effect
Target sequence (P48426 whole entry, looked up): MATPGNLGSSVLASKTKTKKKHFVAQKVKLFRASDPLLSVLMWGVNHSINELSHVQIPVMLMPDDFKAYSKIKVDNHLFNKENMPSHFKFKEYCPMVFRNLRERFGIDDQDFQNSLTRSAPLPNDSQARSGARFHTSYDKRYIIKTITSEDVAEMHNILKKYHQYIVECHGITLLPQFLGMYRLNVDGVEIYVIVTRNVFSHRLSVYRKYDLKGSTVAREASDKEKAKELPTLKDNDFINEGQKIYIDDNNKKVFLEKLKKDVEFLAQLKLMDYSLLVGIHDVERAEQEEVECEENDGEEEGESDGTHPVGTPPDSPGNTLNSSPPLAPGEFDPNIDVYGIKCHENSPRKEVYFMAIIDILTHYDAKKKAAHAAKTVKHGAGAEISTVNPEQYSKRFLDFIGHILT
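Compounds were pin-transferred onto PI5P4Kalpha and substrate in HEPES pH 7.4 buffer with EGTA, CHAPS and 5% DMSO. ATP (5 microM final) started the reaction, which ran 60 minutes at room temperature before ADP-Glo detection.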
Pol beta inh: DNA polymerase beta (human) inhibition; P06746; Pol beta primer extension/strand displacement, fluorescence kinetic; Potency, µM (highest dose often 114 µM), inactives show at the highest dose activity change, negative = inhibition, hits mostly inhibitors; actives 1.3% (n = 340,000); AID 485314; further: potency means the concentration at half of the fitted maximal effect; on the % scale 0 is the no-effect control and ±100 the full control effect
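10 nM enzyme + cpd, 15 min RT; start with substrate 50 nM final; read 0 min and after 10 min RT. Corrected, normalized data; 4-parameter Hill curve fit.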
Pol kappa inh: inhibitors of human DNA polymerase kappa | actives 0.53% (n = 400,000) | Q9UBT6 | Potency, µM (titrated, usually from 107 µM), for inactives: at the highest dose activity, negative = inhibition, hits mostly inhibitors | AID 588579 | purified Pol kappa, fluorescent DNA synthesis assay, 10 min; further: potency means the concentration at half of the fitted maximal effect; on the % scale 0 is the no-effect control and ±100 the full control effect
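Kinetic fluorescence readout at 0 and 10 min followed reaction start with substrate at 50 nM final. Beforehand, enzyme (10 nM Pol kappa) stood 15 min with compound at room temperature; buffer-only wells were negative controls.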
WRN inhibitor: inhibitors of human WRN helicase; actives 0.46% (n = 360,000); WRN helicase unwinding, fluorescent forked duplex, kinetic; Potency, µM (doses to about 114 µM), for the others: at the highest dose activity change, negative = inhibition, actives largely listed as inhibitors; Q14191; further: potency means the concentration at half of the fitted maximal effect; on the % scale 0 is the no-effect control and ±100 the full control effect; nearly all actives have a fitted effect of over 55% in size
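Enzyme (20 nM final) and test compound sit together 15 min at room temperature before substrate addition. Substrate is a single-forked duplex oligonucleotide (100 nM) labelled with fluorophore and quencher, with 2 mM ATP; helicase unwinding raises red fluorescence, read kinetically.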
POLH inh: inhibitors of human DNA polymerase eta | Q9Y253 | recombinant Pol eta, fluorescent DNA replication assay | Potency, µM (titrated, usually from 114 µM), without a hit: at the top dose activity change, negative = inhibition, most hits filed as inhibitors | actives 1.2% (n = 390,000); further: potency means the concentration at half of the fitted maximal effect; on the % scale 0 is the no-effect control and ±100 the full control effect
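Pol eta at 10 nM preincubated with compounds 15 min at room temperature; reaction started with fluorescent substrate (50 nM final) and read kinetically at 0 and 10 min.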
POLI inh: DNA polymerase iota (human) inhibition; Potency, µM (titrated, usually from 115 µM), for inactives: at the highest dose activity, negative = inhibition, usual class: inhibitors; Pol iota fluorescent replication assay, 10 min; actives 1% (n = 390,000); Q9UNA4; further: potency means the concentration at half of the fitted maximal effect
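Fluorescent replication assay read twice, at 0 min and 10 min after adding 50 nM (final) substrate. Enzyme (10 nM) and compounds were first incubated 15 min at room temperature; enzyme-free buffer wells were negative controls.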
ADP-Glo interf: ADP-Glo luciferase interference, PI5P4K counter-screen | shares compounds with PI5P4K alpha inh | ADP-Glo detection counter-screen, luciferase luminescence, no enzyme | Potency, µM (series often up to 76.9 µM), without a hit: top-dose activity change, negative = inhibition, most hits filed as inhibitors | 1,100 tested, under 10 active
* = called active by the depositor; ? = inconclusive; . = no result shown; [ ] = dose if it differs, or a comment. Unless noted, the call rests on the fitted dose curve; in most records, active means well fitted curve in the direction sought with a large enough effect; inconclusive means small, poorly fitted or top-dose-only effect, or another doubt; inactive means no such curve, though single readings can be large; an effect the other way counts as inactive or inconclusive.

SMILES	PI5P4K alpha inh	Pol beta inh	Pol kappa inh	WRN inhibitor	POLH inh	POLI inh	ADP-Glo interf
Cc1ccc(C(=O)OCC(=O)Nc2ccccc2)cc1NC(=O)c1ccco1	0.5	10.5%	-23.2%	-10.6%	2.6%	-1.1%	.
O=C(COc1ccccc1-c1ccccc1)N/N=C/c1cccc2ccccc12	0.2	?	-19.3%	-11.4%	-3.9%	2.0%	.
COc1ccc(C2=NOC(C(=O)NCc3ccccn3)C2)cc1OC (stereo not drawn)	-52.8*	30.1%	-7.8%	-6.5%	4.5%	27.4%	2.8%
COc1cc2oc(=O)cc(-c3cccc(-c4ccc(C(C)=O)cc4)c3)c2c(OC)c1OC	.	.	-10.8%[60.1 µM]	.	.	.	.
S=C(NCCCc1cnc[nH]1)NCCCN(Cc1ccc(Cl)cc1)c1ccc(Br)cc1	.	.	-21.0%	.	.	-2.3%	.
Cc1c(/C=C/c2ccnc3ccccc23)ccc(N(C)C)c1C	.	.	-9.3%	.	.	-8.5%	.
c1cnc2c(-c3ccc4nccn4c3)cccc2c1	-5.8	.	.	6.2%	.	.	.
O=C(Cn1cnc2scc(-c3ccccc3)c2c1=O)NCc1ccco1	-65.9*	28.2µM*	?	-19.2%	22.4µM*	56.2µM*	-7.2%
COc1ccc(C(=O)NCCSc2ccccc2)cc1OC	-87.2*	-14.5%	-4.5%	?	-6.0%	67.6%	-11.7%
CC(C(=O)Nc1cc([N+](=O)[O-])ccc1Cl)N1CCN(c2ccc(O)cc2)CC1 (stereo not drawn)	-66.0*	?	?	-4.0%[11.6 µM]	?	?	2.9%
Cc1ccc(Nc2nnc(SCC(=O)NCc3ccco3)s2)cc1	-52.3*	10µM*	?	-16.2%	?	-20.6%	5.0%
COc1n[nH]c(C(=O)Nc2nc3ccccc3s2)c1[N+](=O)[O-]	-53.8*	-2.5%	-11.6%	-6.0%[11.6 µM]	?	?	1.9%
O=C(CN1CCN(c2ccc(O)cc2)CC1)N(C1CC1)C1CCS(=O)(=O)C1 (stereo not drawn)	-5.9	.	-12.6%	4.3%	1.7%	11.8%	.
CCN1C(C(=O)c2ccccc2)=C(OC(=O)c2ccccc2OC)c2ccccc2S1(=O)=O	.	6.2%	-0.4%	.	-28.5%	-2.8%	.
COc1cc(C(=O)N=c2sccn2C)c([N+](=O)[O-])cc1OC	1.3	21.6%	-34.0%	4.4%	-14.6%	121.3%	.
O=C(Nc1ccc(F)cc1F)c1ccc(COc2c(F)c(F)cc(F)c2F)o1	.	?	0.1%	-21.3%	-3.2%	-10.9%	.
CCc1ccc(CCC(=O)N2CCN(S(=O)(=O)c3ccc(Br)cc3)CC2)cc1	1.9	.	.	-5.7%	-18.1%	.	.
Cc1cc2nc(NC(=O)C3(C)CCN3C(=O)C(C)C)[nH]c2cc1C (stereo not drawn)	?	.	.	-6.4%	.	.	-13.0%
O=C(O)CCC(=O)Nc1sc2c(c1C(=O)Nc1cccc3ccccc13)CCCCC2	-9.2	-7.2%	-1.0%	-16.6%	-3.7%	?	.
COc1ccc(N2CC(C(=O)Nc3nc4ccc(S(C)(=O)=O)cc4s3)CC2=O)cc1 (stereo not drawn)	-52.8*	?	-9.7%	-12.1%	?	?	0.6%
CCOC(=O)Nc1ccc2c(CNC(C)c3ccccc3OC)cc(=O)oc2c1 (stereo not drawn)	-90.3*	0.1%	7.2%	-9.3%	-18.4%	16.0%	-5.6%
Fc1cccc(Cc2c(-c3ccco3)nc3ccc(Cl)cn23)c1	-50.7*	.	.	-24.2%	.	.	-3.7%
COC(=O)CCc1ccc(O)cc1	10.1	25.8%	1.4%	-7.2%	1.7%	8.3%	.
CN(Cc1cn(-c2ccccc2)nc1-c1cc2ccccc2o1)C(=O)CCC(=O)O	-58.5*	7.6%	0.6%	-23.8%	-17.6%	32.3%	-0.5%
COc1ccc(/C=N/NC(=O)COc2cccc3cccnc23)cc1OC	-9.8	?	?	-15.4%	?	?	.
SMILES	PI5P4K alpha inh	Pol beta inh	Pol kappa inh	WRN inhibitor	POLH inh	POLI inh	ADP-Glo interf
CCOC(=O)C1=C(Nc2ccc(OC)cc2)OCC1=O	0.9	-7.0%	-9.2%	-10.5%	0.4%	-8.6%[58.9 µM]	.
Cc1ccc(OCCSc2nc3ccccc3n2CCC(=O)O)c(C(C)C)c1	-6.3	.	.	-5.0%[11.6 µM]	?	.	.
CCOC(=O)C1=C(N)N(c2ccccc2)C(=O)C1	-57.5*	16.8%	-6.0%	?	-7.7%	?	-4.6%
COc1ccc(C(=O)CCC(=O)N2CCN(c3ccc(C)cc3)C(C)C2)cc1 (stereo not drawn)	-9.1	-4.4%	2.4%	-1.4%[57.1 µM]	-9.8%	48.4%	.
COc1ccc(S(=O)(=O)N2CCOCC2)cc1NC(=O)c1cccc(Cl)c1	-0.2	-3.6%	2.5%	4.1%	-13.9%	-10.6%	.
CC(=O)c1ccc(NC(=O)c2cnn3ccccc23)cc1	-76.1*	11.9%	6.7%	4.6%	-1.6%	60.2%	-8.4%
Cn1ncc(Cl)c1C(=O)Nc1cccc(Cl)c1	-18.3	25.1%	-14.5%	14.8%	-2.8%	32.8%	.
Cn1nnc2cc(C(=O)NC3CC3)ccc21	-58.9*	3.3%	-17.2%	-15.9%	-13.4%	7.7%	-1.3%
Cc1ccccc1Cn1c(=O)n(CCc2ccccc2)c(=O)c2c(C)c(C)sc21	.	-19.1%	1.6%	.	.	18.5%	.
CC(C)n1nnnc1SCC(=O)N1CCN(Cc2ccc3c(c2)OCCO3)CC1	7.0	.	-3.2%	-4.8%	-4.2%	7.9%	.
NC(=O)N/N=C\c1ccc([N+](=O)[O-])o1	.	.	-1.9%[12 µM]	.	.	.	.
Cc1nn(Cc2ccc(Cl)cc2)c(C)c1NC(=O)C(c1ccccc1)c1ccccc1	1.1	-1.2%	-10.0%	-12.8%	-10.8%	4.9%	.
O=C(CCN1CCc2ccccc2C(c2ccccc2)C1)c1ccc2c(c1)OCCO2 (stereo not drawn)	-54.5*	0.9%	-7.6%	44.7µM*	-16.7%	?	-10.6%
Cc1ccc(F)c(S(=O)(=O)NC(=O)C2(C)CCN2C(=O)c2cccc3ccccc23)c1 (stereo not drawn)	2.9	.	.	2.0%	.	.	.
O=C(COC(=O)[C@@H]1CCCN1C(=O)c1cccs1)Nc1cccc([N+](=O)[O-])c1	0.4	.	-3.8%	4.5%	-5.3%	13.8%	.
O=c1c(Cc2ccccc2)c(O)nc2n1CCS2	-55.3*	36.1%	1.0%	7.3%	11.6%	6.3%	3.9%
COc1ccc(NC(=O)CSc2nc(-c3ccco3)nc3cc(=O)[nH]n23)cc1Cl	-56.0*	-33.9%	-37.2%	-7.7%[11.6 µM]	?	79.4µM*	-3.3%
COc1ccc(N2CCN(C(=O)COC(=O)CCOc3ccc(C)cc3)CC2)cc1	-1.7	.	1.0%	1.3%	-5.8%	40.7%	.
